Source: PubChem (several laboratories)
ERa coact pot: ER-alpha (human) coactivator binding potentiation | TR-FRET ERalpha-LBD/SRC-Cy5 coactivator binding, 2 h; 100 = basal binding, no effect | coactivator binding (% of control), % at 25.6 µM | 1.3% of 86,000 active | AID 639; in the data active = activity above about 200%;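 also: binding measured in presence of low estradiol as agonist stimulus; 0% = peptide alone without receptor and 100% = receptor with peptide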
Target sequence (P03372 whole entry, looked up, the tested form may be a part): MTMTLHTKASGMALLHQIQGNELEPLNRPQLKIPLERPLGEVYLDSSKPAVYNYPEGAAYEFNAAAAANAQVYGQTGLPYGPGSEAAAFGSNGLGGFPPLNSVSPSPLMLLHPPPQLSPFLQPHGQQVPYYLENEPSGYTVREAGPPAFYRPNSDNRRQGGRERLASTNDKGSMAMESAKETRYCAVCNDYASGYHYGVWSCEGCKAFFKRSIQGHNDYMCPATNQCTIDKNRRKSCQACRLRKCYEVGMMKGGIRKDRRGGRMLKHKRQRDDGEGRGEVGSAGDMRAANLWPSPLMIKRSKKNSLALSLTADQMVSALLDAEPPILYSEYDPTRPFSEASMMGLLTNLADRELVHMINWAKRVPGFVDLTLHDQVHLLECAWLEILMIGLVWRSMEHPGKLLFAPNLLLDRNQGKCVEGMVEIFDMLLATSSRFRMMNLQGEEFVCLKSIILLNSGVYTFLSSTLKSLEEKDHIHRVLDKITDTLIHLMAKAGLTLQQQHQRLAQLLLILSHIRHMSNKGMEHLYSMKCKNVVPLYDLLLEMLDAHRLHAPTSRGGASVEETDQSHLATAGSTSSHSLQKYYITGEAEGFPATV
PLK1 inh: PLK1 (human) kinase inhibition; P53350; recombinant PLK1 kinase, TR-FRET peptide phosphorylation; inhibition, % at 10 µM; 0.53% of 97,000 active; AID 619;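 active = inhibition of 50% or more in the single-concentration screen; inactive = inhibition below 50%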;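 also: 0% = DMSO max control and 100% = H-89 dihydrochloride min control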
ERa coact inh: blocks coactivator binding to human estrogen receptor alpha; TR-FRET ER-alpha LBD / SRC-1 peptide, estradiol-bound; inhibition, % at 25.6 µM; 1.7% of 86,000 active; AID 629; in the data active = inhibition above about 50%;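 also: 0% = receptor plus peptide control and 100% = peptide only without receptor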
Plk1 PBD FP: Plk1 (human) PBD binding inhibition; inhibition, %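 (tested at about 20 µM)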; Plk1 PBD phosphopeptide binding, fluorescence polarization; 0.13% of 97,000 active; in the data active = inhibition above about 34%, passing the limit was not always enough
ERb coact inh: blocks coactivator binding to human estrogen receptor beta. 1.3% of 86,000 active. AID 633. inhibition, % at 25.6 µM. TR-FRET ER-beta LBD / SRC1-Cy5 peptide binding; receptor agonist-loaded with 1 µM estradiol;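 active = compounds whose percent inhibition of the receptor-coactivator binding signal exceeds about 50% in the single-dose screen, limit read from the data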;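 also: 0% = receptor plus peptide wells without compound and 100% = peptide-only wells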
Smad3 FoxH1 inh: blocks human Smad3 binding to FoxH1 peptide. TR-FRET Smad3/Dy647-FoxH1 peptide binding, europium anti-His. inhibition, % at 25 µM. 0.29% of 88,000 active. AID 630;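 active = compounds that reduce the energy-transfer binding signal between the protein and its labelled peptide by more than half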;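 also: 0% = Smad3 plus labelled peptide maximal FRET and 100% = peptide-only background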
* hit, by the source's call; x = not tested or not shown; [ ] = another dose, or the depositor's remark. Only some compounds are listed: those with a hit (about 3.3% of all), similar ones and a draw of the others.

SMILES | ERa coact pot | PLK1 inh | ERa coact inh | Plk1 PBD FP | ERb coact inh | Smad3 FoxH1 inh
COc1cccc(/C=C2\N=C(c3c(-c4ccccc4)noc3C)OC2=O)c1OC | 86.9 | -14.8 | 67.7* | 21.0 | 38.8 | 4.4
Cc1cccc(N2CCN(c3nc4ccccc4n4cnnc34)CC2)c1C | 54.0 | -2.3 | 53.7* | -30.2 | 29.1 | -1.8
CO[C@@H]1/C=C\O[C@]2(C)Oc3c(C)c(O)c4c(O)c(c(CN5CCN(C)CC5)c(O)c4c3C2=O)NC(=O)C(C)=C/C=C\[C@@H](C)[C@@H](O)[C@H](C)[C@@H](O)[C@H](C)[C@H](OC(C)=O)[C@@H]1C | x | x | x | x | x | 6.5
COCc1cc(C)nc(SCC(=O)Nc2ccccc2C)c1C#N | 135.0 | -5.8 | -3.3 | 2.2 | -11.4 | 3.1
CCOC(=O)Cc1csc(NC(=O)CCN2C(=O)c3ccccc3C2=O)n1 | 98.2 | -8.6 | 2.3 | -18.9 | 96.9*[fluorescence artefact?] | -3.0
CS/C(=N\S(=O)(=O)c1ccc(Cl)cc1)c1ccccc1 | x | -2.1 | x | -15.2 | x | x
N=c1c(C(=O)NCc2ccc(F)cc2)cc2c(=O)n3ccccc3nc2n1Cc1cccnc1 | 64.6 | -1.5 | 71.4* | 4.4 | 21.6 | 7.7
C[N+](C)(N)Cc1csc(-c2ccc(Cl)cc2)n1 | x | x | x | x | x | 8.2
Cn1c(C(=O)OC(C(=O)NC2CCCCC2)c2ccncc2)cc2sccc21 (stereo not given) | 262.7*[fluorescence artefact?] | -13.9 | 42.2 | 4.7 | 27.1 | -1.1
Cc1ccc(Nc2c3c(nc4ncnn24)CCC3)cc1 | 131.7 | -1.7 | -2.8 | 10.3 | 30.1 | -1.3
COc1c(O)ccc2c1CN1CCc3cc4c(cc3[C@@H]1C2)OCO4 | x | x | x | x | x | 2.3
Oc1ccccc1C(Sc1nc2ccccc2s1)Sc1nc2ccccc2s1 | x | x | x | x | x | 78.0*
COc1ccc(-c2nnc(SCC(=O)c3ccc[nH]3)o2)cc1 | x | -10.9 | x | 13.2 | x | x
Cc1ccc(O)c(C(=O)c2cnc3c(c2)COc2ccc(C)cc2-3)c1 | 101.5 | -6.3 | 27.7 | -6.2 | 2.1 | -8.8
C[C@H](NCCN(C)C)[C@@H]1CC[C@@H]2[C@H]3CCc4cc(O)ccc4[C@@H]3CC[C@]21C | x | x | x | x | x | -15.8
O=C(COc1ccccc1F)Nc1nnc(-c2ccncc2)s1 | 104.7 | 54.3* | 2.7 | 21.9 | 30.6 | 3.3
N/N=C1/CC(=O)NC(=O)N1 | x | x | x | x | x | -10.3
COc1cc(-c2nnc(-c3ccc(S(=O)(=O)c4ccccc4)cc3)o2)cc(OC)c1OC | 86.0 | -36.1 | 57.8* | 0.0 | 36.4 | 11.1
CSc1nc(NCCOCCO)c2sc3nc(-c4ccco4)c4c(c3c2n1)CCC4 | 61.5 | x | 79.0* | x | 76.0*[fluorescence artefact?] | -1.0
CCCc1cc(=O)oc2cc(OCC(=O)Nc3cc(C)on3)ccc12 | 819.8*[fluorescence artefact?] | -10.9 | 12.5 | 15.6 | -2.8 | -24.4
O=C1CC(/C=C/c2ccco2)=Nc2ccccc2N1 | 80.3 | -12.8 | 58.5* | 13.0 | 43.6 | -0.9
COc1cc(OC)cc(C(=O)Nc2ccc(-c3nc4ccccc4o3)cc2)c1 | 96.7 | -17.6 | -2.2 | -5.4 | 5.7 | -11.2
S=c1[nH]nc(-c2ccc3ccccc3n2)o1 | 470.6*[fluorescence artefact?] | -12.3 | -0.1 | 6.0 | -2.4 | 14.3
CCc1cc(=O)oc2cc(C)cc(OC(=O)c3ccco3)c12 | 102.0 | -1.8 | -4.3 | 1.0 | -2.3 | -9.7
CCCSc1nnc(Cn2c(=O)sc3ccccc32)n1-c1ccccc1 | 125.9 | -3.6 | -6.5 | -0.7 | 86.4*[fluorescence artefact?] | 0.6
SMILES | ERa coact pot | PLK1 inh | ERa coact inh | Plk1 PBD FP | ERb coact inh | Smad3 FoxH1 inh
CCCCC(CC)C(=O)NCc1ccccc1OC (stereo not given) | 128.3 | -10.4 | -2.0 | 0.4 | 52.5* | 1.0
CCCCOC(=O)CSc1nc(N)c(C#N)c(-c2ccc(OC)cc2)c1C#N | 239.8*[fluorescence artefact?] | -223.8 | 61.0*[fluorescence artefact?] | -19.7 | 40.6 | 2.6
Cc1nc2cc(-c3cccc(F)c3)nn2c(N2CCN(C(=O)c3ccco3)CC2)c1C | x | -7.2 | x | -1.9 | x | x
Cc1cc(OCCn2cc(/C(N)=N/O)c3ccccc32)ccc1Cl | x | -11.8 | x | -25.3 | x | x
CCOC(=O)c1c2c(n(C)c1COC)C(=O)C(=O)c1ccc(Br)cc1-2 | 57.4 | -7.5 | 84.7* | 12.1 | 33.2 | 75.4*
Cc1oc2cc(O)cc(C)c2c(=O)c1-c1cnn(-c2ccccc2)c1 | 235.5*[fluorescence artefact?] | -2.1 | 14.0 | -5.7 | -9.8 | 9.7
CN(C)S(=O)(=O)c1ccc(C(=O)Nc2ccc(Cl)cc2)cc1 | 112.6 | -8.7 | -0.2 | 5.1 | 64.1*[fluorescence artefact?] | 0.1
CN1CCc2nc(SCC(=O)Nc3ccc(Cl)cc3)c(C#N)cc2C1 | 97.1 | 53.2* | 6.2 | -12.6 | 5.8 | -7.0
COc1cc2c(cc1OC)CN(C(=O)c1ccccc1C(=O)O)CC2 | 96.5 | 1.6 | 2.1 | -9.9 | 8.6 | -3.4
COc1ccc(CCNS(=O)(=O)c2ccc(S(=O)(=O)N3CCCC3)cc2)cc1OC | 107.7 | 0.9 | 7.4 | -0.2 | 88.2*[fluorescence artefact?] | -8.6
